DT40 TDP1 CPT: qHTS for Inhibitors of human tyrosyl-DNA phosphodiesterase 1 (TDP1): qHTS in cells in presence of CPT | chicken DT40 Tdp1-/-;hTDP1 cells + 20 nM CPT, ATP luminescence, 48 h | Potency, µM (series often up to 46.2 µM), for inactives: at the top dose activity change, negative = growth inhibition, hits mostly inhibitors | 420,000 compounds, 12% hits | AID 686979, 2013; note: potency is the fitted concentration of half-maximal effect; nearly all actives have a fitted effect of over 55% in size
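Chicken DT40 Tdp1-/- cells complemented with human TDP1, 400 cells/well, exposed to compounds plus 20 nM camptothecin for at least 48 h at 37 C; viability read as ATP content by CellTiter-Glo luminescence.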
HT1080 IDH1KD tx: qHTS for induction of synthetic lethality in tumor cells producing 2HG: qHTS for the HT-1080-IDH1KD cell line; HT-1080 IDH1 knockdown viability, ATP luminescence, 48 h; Potency, µM (series often up to 46.1 µM), inactives show at the highest dose activity, negative = toxicity, most hits filed as cytotoxic; 360,000 compounds, 2% hits; AID 686971, 2013;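 note: potency is the fitted concentration of half-maximal effect; 0% = DMSO wells and -100% = cell-free medium wells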
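IDH1KD HT-1080 cells, 750/well, RPMI + 5% FBS; compound pinned after 2 h settling; 48 h, 37 °C; CellTiter-Glo luminescence; % activity normalised to DMSO and no-cell wells; curves fitted, classed by r2 and efficacy.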
DT40 TDP1 no CPT: qHTS for Inhibitors of human tyrosyl-DNA phosphodiesterase 1 (TDP1): qHTS in cells in absence of CPT; DT40 Tdp1-/- hTDP1 cells, no CPT, ATP luminescence, 48 h; Potency, µM (highest dose often 46.2 µM), without a hit: at the top dose activity change, negative = growth inhibition, actives largely listed as inhibitors; 420,000 compounds, 15% hits; AID 686978, 2013; note: potency is the fitted concentration of half-maximal effect; nearly all actives have a fitted effect of over 55% in size
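No-CPT arm: Tdp1-/-;hTDP1 DT40 cells (400/well) plus compounds, incubated ≥48 hr at 37 °C. Readout CellTiter-Glo luminescence.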
HT1080-NT tox: qHTS for induction of synthetic lethality in tumor cells producing 2HG: qHTS for the HT-1080-NT fibrosarcoma cell line; 360,000 compounds, 1.6% hits; Potency, µM (top dose mostly 46.1 µM), for inactives: at the top dose activity, negative = less viability, actives largely listed as cytotoxic; HT-1080-NT fibrosarcoma viability, CellTiter-Glo ATP luminescence, 48 h; AID 686970, 2013;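 note: NT is the 2HG producing partner of a matched IDH1 knockdown line; potency is the fitted concentration of half-maximal effect; 0% = DMSO-treated cells and -100% = media-only wells without cells; nearly all actives have a fitted effect of over 55% in size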
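Fibrosarcoma NT cells, 750 per well in 5% FBS RPMI, were exposed to compound for 48 hours. Viability: CellTiter-Glo luminescence.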
12-LOX inh: Primary qHTS assay for inhibitors of human arachidonate 12S-lipoxygenase (ALOX12): Round 2. Potency, µM (doses to about 108 µM), for the others: top-dose activity change, negative = inhibition, actives largely listed as inhibitors. 580,000 compounds, 1.1% hits. AID 1671190, 2021. purified 12hLO, xylenol orange hydroperoxide absorbance. Polyunsaturated fatty acid lipoxygenase ALOX12 (Homo sapiens), P18054; note: potency is the fitted concentration of half-maximal effect
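Purified human 12hLO at 150 nM in 25 mM Hepes, 0.01% Triton X-100, pH 7.0, preincubated 15 min at room temperature with compound. Reaction started with 40 uM arachidonic acid, 30 min at room temperature. Hydroperoxide measured by Fe-xylenol orange, 573/405 nm absorbance ratio.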
IL1B secr inh: qHTS for Inhibitors of Inflammasome Signaling: IL-1-beta AlphaLISA Primary Screen | THP-1 LPS/ATP IL-1B secretion, AlphaLISA, 16 h; active compounds read low | activity change, % at 57.5 µM | 360,000 compounds, 4.7% hits | AID 743279, 2014; in the data active = activity change below about -50%; inconclusive = mostly about -30% to -49%
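THP-1 cells pretreated 1 hr with compounds (up to 57.5 uM final), then stimulated with LPS (250 ng/mL final) plus ATP (1.25 mM final); secreted IL-1B measured by AlphaLISA after 16 hr, decreased signal indicating inhibition.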
* marks the source's active call; other numbers are inactive results; ? = inconclusive; . = not tested or not shown; [ ] = remark or other dose. The full list was thinned out, with hits kept by preference. Unless noted, calls come from the whole dose curve; as a rule, active = well fitted curve in the direction sought with a large enough effect; inconclusive = small, poorly fitted or top-dose-only effect, or another doubt; inactive = no such curve, though single readings can be large; an effect the other way counts as inactive or inconclusive. Unless noted, % is set by controls: 0 for no effect and ±100 for the full control effect.

SMILES	DT40 TDP1 CPT	HT1080 IDH1KD tx	DT40 TDP1 no CPT	HT1080-NT tox	12-LOX inh	IL1B secr inh
CN(Cc1cnn(C)c1)C(=O)C1CCC(=O)N(Cc2cccc(C(F)(F)F)c2)C1 (stereo unspecified)	3%	6%	-10%	1%	-12%	4
Cc1ccc(NNC(=O)c2ccno2)cc1Cl	?	3.7µM*	10µM*	?	?	49
COc1cccc(-c2nn(-c3ccc(C)cc3)cc2C(=O)N(C)CC(=O)Nc2cccc(F)c2)c1	18µM*	?	?	-24%	0%	0
COCCNC(=O)/C(C#N)=C/c1ccc(O)c([N+](=O)[O-])c1	-5%	-29%	?	-27%	-8%	15
O=C(N/N=C/c1ccc2c(c1)OCO2)c1cc(-c2ccccc2)nc2ccccc12	21µM*	-25%	10µM*	-25%	-12%	1
CCCCN(C)C(=O)c1cc(=O)[nH]c2ccccc12	.	.	.	.	5%	.
Cc1nc2c(C(=O)NCCc3ccc(Cl)cc3)cnn2c(C)c1Cc1ccc(F)cc1	16µM*	.	?	.	-37%	.
O=C(N/N=C/C(Cl)=C/c1ccccc1)c1ccncc1	9.2µM*	8%	21µM*	-2%	-4%	-92*
CSc1ccc(/C=C2\CS(=O)(=O)c3c(F)cccc3C2=O)cc1	.	.	.	.	-19%	.
Cc1[nH]c2ccccc2c1CN1CCc2ccccc2C1	10µM*	-1%	12µM*	-17%	?	?
CC(C)(C)C(=O)Nc1ccc(S(=O)(=O)NC2=NCCCCC2)cc1	?	3%	-27%	-5%[9.24 µM]	?	6
C[C@@]1(O)CCN(Cc2cn[nH]c2-c2ccccc2)C[C@H]1N1CCCC1	.	.	.	.	75%	.
COc1ccc(/C=C\c2onc(C)c2S(=O)(=O)N2CCC(C(=O)Nc3ccccc3OC)CC2)cc1	?	.	23µM*	.	-22%	.
Cc1cnc(CNc2nc(-c3ccoc3)nc3ccccc23)cn1	13%	.	?	.	-9%	.
O=C(NC1CCCN(Cc2ccc(Cl)cc2)C1)c1cnc2ccccn2c1=O (stereo unspecified)	?	-17%	18µM*	-6%	0%	2
CC(=O)Nc1ccc2c(C(C(=O)O)N3CCN(c4nc5c(cc4C#N)CCCC5)CC3)c[nH]c2c1 (stereo unspecified)	.	.	.	.	-2%	.
COc1cc(CNCCc2c[nH]c3ccccc23)ccc1OCc1ccccc1F	18µM*	?	?	?	-22%	-57*
O=C(Cn1ncc2c3ccccc3n(Cc3ccccc3)c2c1=O)N1CCN(c2ncccn2)CC1	-22%	-24%	?	-7%	.	-1
CCCCOCCCNC(=O)CCC(=O)NC1CCCCC1	.	.	.	.	16%	.
Cc1nn(C2CCS(=O)(=O)C2)c(Cl)c1/C=C/C(=O)OCC(=O)c1c[nH]c2ccccc12 (stereo unspecified)	?	0%	?	-5%	-3%	-14
C[C@H](c1ccccc1)N1C[C@@H](COCc2ccccc2)Oc2cc(N3CCC[C@H]3CO)ccc2S1(=O)=O	?	?	18µM*	?	?	-14
Cc1cccc(NC(=O)CN(CC2CCCO2)C(=O)c2cc3ccccc3o2)c1C (stereo unspecified)	?	8%	?	10%	7%	-10

Source: PubChem BioAssay (National Center for Advancing Translational Sciences (NCATS))
